Assay outcomes as filed in PubChem BioAssay.
C diff HTS – inhibitors of Clostridium difficile growth | Clostridium difficile clinical isolate growth, OD600, 24 h; hits give low values | growth activity, negative = inhibition, % at 16 µg/mL (by protocol) | 86,000 tested, 0.25% active | AID 1259249;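 active = mean growth activity at or below -80% and every replicate also at or below -80%; inconclusive = mean at or below -80% but some replicate above -80%; inactive = mean growth activity above -80%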
Pf Dd2 inh – inhibitors of Plasmodium falciparum Dd2 growth. activity change, % at 10 µM. 94,000 tested, 2.3% active. P. falciparum Dd2 growth, SYBR Green, 72 h; hits give low values; in the data active = activity change below about -80%; inconclusive = no clear call, values can overlap the other calls
Numbers stand for hits; n = inactive; u = inconclusive; x = no result shown; ! = not active in a repeat. A selection: hits, their analogues and other compounds. The true share with any hit is near 2.3%.

SMILES	C diff HTS	Pf Dd2 inh
O=C(Nc1ccc(C(F)(F)F)cc1)N1[C@@H]2CNC[C@H]1C2c1ccc(-c2cccnc2)cc1 (some centres not stated)	n	n
C[C@H]1CN([C@@H](C)CO)C(=O)c2cc(NS(C)(=O)=O)ccc2O[C@H]1CN(C)Cc1ccc(-c2ccccc2)cc1	n	n
Cc1cccc(-c2ccc([C@@H]3[C@@H](CO)N4CCCCN(S(=O)(=O)c5ccccc5C)C[C@@H]34)cc2)c1	n	n
CN1C(=O)c2cc(NC(=O)Cc3cccs3)ccc2OC[C@@H]2O[C@@H](CC(=O)NCc3ccc(-c4ccccc4)cc3)CC[C@H]21	n	n
CO[C@@H]1CN(C)C(=O)c2cc(NC(=O)Nc3ccccc3Cl)ccc2OC[C@H](C)NC[C@@H]1C	x	n
C[C@H]1CN([C@@H](C)CO)C(=O)CCCn2cc(nn2)CO[C@H]1CN(C)C(=O)c1ccc2ccn(C)c2c1	n	n
COc1ccc(-c2ccc3c(c2)[C@H]2[C@H](CCN2Cc2cncnc2)[C@H](CO)N3)cc1	n	n
CC(C)CC#Cc1ccc2c(c1)O[C@@H](CN(C)C(=O)Cc1ccncc1)[C@H](C)CN([C@@H](C)CO)S2(=O)=O	n	-82
C/C=C/c1ccc(C2[C@@H]3CN(C(=O)Nc4ccc5c(c4)OCO5)C[C@H]2N3)cc1 (some centres not stated)	n	n
Cc1cccc(S(=O)(=O)N(C)C[C@H]2OCc3ccccc3-c3c(n(C)c4ccccc34)C(=O)N([C@H](C)CO)C[C@H]2C)c1	x	-83.6
CO[C@@H]1CN(C)C(=O)c2cc(NC(=O)C3CC3)ccc2OC[C@H](C)N(Cc2ccccc2)C[C@@H]1C	n	n
COc1ccc(S(=O)(=O)N(C)C[C@H]2Oc3cc(C#CC4CCCCC4)ccc3S(=O)(=O)N([C@H](C)CO)C[C@@H]2C)cc1	x	-85
C[C@@H]1CN([C@@H](C)CO)C(=O)c2cccc(NS(=O)(=O)c3ccccc3)c2O[C@@H]1CN(C)Cc1ccc(C(=O)Nc2ccccc2N)cc1	n	-92
Cc1ccc(S(=O)(=O)NCC[C@H]2CC[C@@H](NC(=O)c3cnccn3)[C@@H](CO)O2)cc1	x	n
CC=Cc1ccc2n(c1=O)C[C@@H]1[C@@H](CO)[C@H](C(=O)NCc3ccncn3)N(C(=O)NC3CCCC3)[C@H]21 (mixture of isomers)	n	x
CC(C)NC(=O)N(C)C[C@@H]1Oc2ccc(NC(=O)Nc3ccc4c(c3)OCO4)cc2C(=O)N([C@@H](C)CO)C[C@H]1C	x	n
O=C(C[C@@H]1CC[C@H]2[C@@H](COC[C@@H](O)CN2C(=O)C2CC2)O1)NCc1ccccc1Cl	n	n
C[C@@H]1CN([C@H](C)CO)C(=O)c2cccc(NS(=O)(=O)c3ccc(Cl)cc3)c2O[C@H]1CN(C)Cc1ccc(C(=O)Nc2ccccc2N)cc1	n	u
CCS(=O)(=O)N1CCCCN2[C@H](CO)[C@@H](c3ccc(-c4cccc(C#N)c4)cc3)[C@H]2C1	n	n
Cc1ccc(S(=O)(=O)Nc2ccc3c(c2)C(=O)N([C@@H](C)CO)C[C@H](C)[C@@H](CN(C)C(=O)Nc2cccc4ccccc24)OCCCC[C@H](C)O3)cc1	n	-83
COc1cccc(CN2CC3(CN(CC4CC4)C3)c3c([nH]c4cc(OC)ccc34)[C@@H]2CO)c1	n	n
COc1ccc2c3c([nH]c2c1)[C@H](CO)N(S(=O)(=O)c1ccc(C)cc1)CC31CN(Cc2ccccc2)C1	n	-87
N#Cc1ccc(-c2ccc([C@@H]3[C@@H]4CN(C(=O)Nc5ccc6c(c5)OCO6)C[C@H]3N4)cc2)cc1	n	-87
C[C@@H]1CCCCO[C@H](CN(C)C(=O)Cc2ccccc2)[C@H](C)CN([C@H](C)CO)C(=O)c2cc(NC(=O)Nc3ccc(F)cc3)ccc2O1	n	-85
COCC(=O)Nc1ccc2c(c1)[C@@H]1C[C@@H](CC(=O)NCc3ccc(OC)cc3)O[C@@H](CO)[C@@H]1O2	n	n
SMILES	C diff HTS	Pf Dd2 inh
O=C(NCc1ccccc1)[C@]1(Cc2ccccc2)N=C(c2ccc(OCCCO)cc2)O[C@@H]1c1ccccc1	n	x
Cc1cccc(-c2ccc([C@@H]3[C@H]4CN(S(=O)(=O)c5cccc(C)c5)CCCCN4[C@H]3CO)cc2)c1	n	n
CO[C@H]1CN(C)C(=O)c2ccc(NC(=O)c3cnccn3)cc2OC[C@@H](C)N(C(C)=O)C[C@@H]1C	n	n
COC(=O)C[C@@H]1CC[C@H]2[C@H](COc3ccc(NC(=O)c4cc(C)on4)cc3C(=O)N2C)O1	n	n
C[C@@H]1CN([C@H](C)CO)C(=O)c2cc(NC(=O)Cc3cn(C)c4ccccc34)ccc2O[C@H]1CN(C)S(=O)(=O)c1ccccc1	n	n
COCC#Cc1ccc2c(c1)O[C@H](CN(C)S(=O)(=O)c1cccc(F)c1)[C@H](C)CN([C@H](C)CO)S2(=O)=O	n	-82
C[C@@H]1CN([C@@H](C)CO)C(=O)c2cc(NC(=O)Cc3ccccc3)ccc2O[C@H]1CN(C)C(=O)Nc1cccc2ccccc12	n	n
Cc1cccc(S(=O)(=O)N(C)C[C@@H]2OCc3ccccc3-c3c(n(C)c4ccccc34)C(=O)N([C@@H](C)CO)C[C@H]2C)c1	x	-81.5
C[C@@H]1CN([C@@H](C)CO)C(=O)c2cc(NC(=O)c3ccncc3)ccc2O[C@@H](C)CCCCO[C@@H]1CN(C)Cc1ccc(C(F)(F)F)cc1	n	n
CC(C)NC(=O)N(C)C[C@@H]1Oc2ccc(NS(=O)(=O)c3ccc(Cl)cc3)cc2C(=O)N([C@@H](C)CO)C[C@H]1C	n	n
C[C@@H]1CCCCO[C@H](CN(C)C)[C@@H](C)CN([C@H](C)CO)C(=O)c2cc(NC(=O)Nc3cccc4ccccc34)ccc2O1	n	n
COc1cccc(C#Cc2cnc3c(c2)C(=O)N([C@@H](C)CO)C[C@H](C)[C@@H](CN(C)C(=O)C2CCOCC2)O3)c1	n	-83
C[C@H]1CN([C@@H](C)CO)C(=O)c2ccccc2-c2ccccc2CO[C@H]1CN(C)C(=O)Nc1cccc(Cl)c1Cl	n	n
CC(C)C#Cc1ccc2c(c1)O[C@H](CN(C)Cc1cccnc1)[C@@H](C)CN([C@@H](C)CO)S2(=O)=O	n	n
C[C@H]1CCCCO[C@H](CN(C)S(=O)(=O)c2cccs2)[C@@H](C)CN([C@@H](C)CO)C(=O)c2cc(NC(=O)Nc3cccc4ccccc34)ccc2O1	n	n
Cc1ccc(S(=O)(=O)N[C@H]2CC[C@@H](CCNC(=O)C3CC3)O[C@@H]2CO)cc1	n	x
COc1ccc2c3c([nH]c2c1)[C@H](CO)N(Cc1cccc(F)c1)CC31CN(CC2CC2)C1	n	-85
N#Cc1cccc(-c2ccc(C3[C@@H]4CN(C(=O)C5CCOCC5)C[C@H]3N4)cc2)c1 (some centres not stated)	n	n
CCCN(C)C[C@@H]1Oc2cc(C#Cc3ccccc3OC)ccc2S(=O)(=O)N([C@H](C)CO)C[C@@H]1C	n	-84
COCC(=O)Nc1ccc2c(c1)[C@@H]1C[C@@H](CC(=O)NCCN3CCCCC3)O[C@@H](CO)[C@@H]1O2	n	n
